The supplement of paper PMC10849652
Targets with a hit are over-represented here; the source holds about 7,900 in all. About 0.6% of all pairs of compound and target were hits.

Legend:
Experiment in all cases: log2 fold change, soluble protein after heating vs DMSO (PISA); higher = thermal stabilisation; K562 cells, 10 uM, 30 min; active = over 0.2 and 3.5 SD of the protein, either way, in both replicates (recomputed)
[1] = compound: CS(=O)(=O)c1ccc(-c2cnc(N)c(C(=O)Nc3ccccc3)n2)cc1
Procedure, shortened: (§1)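 Quantification of soluble protein used TMTpro 16plex LC-MS/MS, with channel sums equalised. Samples were the supernatant after 21,000xg for 90 min of pooled aliquots from K562 cells (2×10^6 cells/mL) treated with 10 μM compound for 30 min, heated for 3 min over 48°C-58°C, and extracted in PBS with 0.5% NP-40 at 4°C. Values, from duplicates, describe thermal stability against control samples on a log2 fold-change scale.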

crizotinib = compound: C[C@@H](Oc1cc(-c2cnn(C3CCNCC3)c2)cnc1N)c1c(Cl)ccc(F)c1Cl [crizotinib]
Procedure, shortened: as §1

[2] = compound: C[C@@H]1COCCN1C2=NC(=NC(=C2)C3(CC3)S(=O)(=O)C)C4=C5C=CNC5=CC=C4
Procedure, shortened: as §1

[3] = compound: C[C@H](C1=CC=C(C=C1)C(=O)NC2=C3C=CNC3=NC=C2)N
Procedure, shortened: as §1

duvelisib = compound: C[C@H](Nc1ncnc2nc[nH]c12)c1cc2cccc(Cl)c2c(=O)n1-c1ccccc1 [duvelisib]
Procedure, shortened: as §1

gandotinib = compound: Cc1cc(Nc2cc(CN3CCOCC3)c3nc(C)c(Cc4ccc(Cl)cc4F)n3n2)n[nH]1 [gandotinib]
Procedure, shortened: as §1

tozasertib = compound: Cc1cc(Nc2cc(N3CCN(C)CC3)nc(Sc3ccc(NC(=O)C4CC4)cc3)n2)n[nH]1 [tozasertib]
Procedure, shortened: as §1

[4] = compound: Cc1cc(SCc2sc(-c3ccc(C(F)(F)F)cc3)nc2C)ccc1OCC(=O)O
Procedure, shortened: as §1

doramapimod = compound: Cc1ccc(-n2nc(C(C)(C)C)cc2NC(=O)Nc2ccc(OCCN3CCOCC3)c3ccccc23)cc1 [doramapimod]
Procedure, shortened: as §1

ispinesib = compound: Cc1ccc(C(=O)N(CCCN)[C@@H](c2nc3cc(Cl)ccc3c(=O)n2Cc2ccccc2)C(C)C)cc1 [ispinesib]
Procedure, shortened: as §1

Measured: log2 fold change

ATP5IF1 (UniProt Q9UII2)
Sequence of UniProt Q9UII2 (Q9UII2 whole entry, looked up): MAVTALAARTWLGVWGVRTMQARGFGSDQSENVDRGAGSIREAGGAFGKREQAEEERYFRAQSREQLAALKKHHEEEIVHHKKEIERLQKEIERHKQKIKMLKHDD
inactive: [1] 0.004 | crizotinib 0.058 | [2] -0.006 | [3] 0.018 | duvelisib -0.035 | gandotinib -0.056 | tozasertib -0.079 | [4] -0.082 | doramapimod -0.015 | ispinesib -0.019

ACSL3 (UniProt O95573)
inactive: [1] 0.009 | crizotinib -0.013 | [2] 0.011 | [3] -0.024 | duvelisib 0.043 | gandotinib -0.046 | tozasertib 0.001 | [4] 0.097 | doramapimod -0.033 | ispinesib -0.024

ALG3 (UniProt Q92685)
inactive: [1] -0.067 | crizotinib 0.087 | [2] 0.001 | [3] -0.077 | duvelisib 0.057 | gandotinib -0.107 | tozasertib -0.019 | [4] 0.049 | doramapimod 0.006 | ispinesib -0.086

ATP9B (UniProt O43861)
inactive: [1] 0.281 | crizotinib -0.033 | [2] -0.066 | [3] -0.098 | duvelisib 0.029 | gandotinib -0.053 | tozasertib 0.004 | [4] 0 | doramapimod 0.015 | ispinesib -0.208

ATP6V1F isoform 2 (UniProt Q16864)
Sequence of UniProt Q16864 (Q16864 whole entry, looked up): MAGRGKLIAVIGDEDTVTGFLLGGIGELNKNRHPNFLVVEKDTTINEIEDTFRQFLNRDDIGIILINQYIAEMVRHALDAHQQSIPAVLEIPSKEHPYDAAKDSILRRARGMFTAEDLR
inactive: [1] -0.303 | crizotinib 0.034 | [2] -0.025 | [3] -0.031 | duvelisib 0.309 | gandotinib 0.138 | tozasertib 0.06 | [4] -0.043 | doramapimod 0.007 | ispinesib 0.076

AGRN (UniProt O00468)
Sequence of UniProt O00468 (O00468 whole entry, looked up): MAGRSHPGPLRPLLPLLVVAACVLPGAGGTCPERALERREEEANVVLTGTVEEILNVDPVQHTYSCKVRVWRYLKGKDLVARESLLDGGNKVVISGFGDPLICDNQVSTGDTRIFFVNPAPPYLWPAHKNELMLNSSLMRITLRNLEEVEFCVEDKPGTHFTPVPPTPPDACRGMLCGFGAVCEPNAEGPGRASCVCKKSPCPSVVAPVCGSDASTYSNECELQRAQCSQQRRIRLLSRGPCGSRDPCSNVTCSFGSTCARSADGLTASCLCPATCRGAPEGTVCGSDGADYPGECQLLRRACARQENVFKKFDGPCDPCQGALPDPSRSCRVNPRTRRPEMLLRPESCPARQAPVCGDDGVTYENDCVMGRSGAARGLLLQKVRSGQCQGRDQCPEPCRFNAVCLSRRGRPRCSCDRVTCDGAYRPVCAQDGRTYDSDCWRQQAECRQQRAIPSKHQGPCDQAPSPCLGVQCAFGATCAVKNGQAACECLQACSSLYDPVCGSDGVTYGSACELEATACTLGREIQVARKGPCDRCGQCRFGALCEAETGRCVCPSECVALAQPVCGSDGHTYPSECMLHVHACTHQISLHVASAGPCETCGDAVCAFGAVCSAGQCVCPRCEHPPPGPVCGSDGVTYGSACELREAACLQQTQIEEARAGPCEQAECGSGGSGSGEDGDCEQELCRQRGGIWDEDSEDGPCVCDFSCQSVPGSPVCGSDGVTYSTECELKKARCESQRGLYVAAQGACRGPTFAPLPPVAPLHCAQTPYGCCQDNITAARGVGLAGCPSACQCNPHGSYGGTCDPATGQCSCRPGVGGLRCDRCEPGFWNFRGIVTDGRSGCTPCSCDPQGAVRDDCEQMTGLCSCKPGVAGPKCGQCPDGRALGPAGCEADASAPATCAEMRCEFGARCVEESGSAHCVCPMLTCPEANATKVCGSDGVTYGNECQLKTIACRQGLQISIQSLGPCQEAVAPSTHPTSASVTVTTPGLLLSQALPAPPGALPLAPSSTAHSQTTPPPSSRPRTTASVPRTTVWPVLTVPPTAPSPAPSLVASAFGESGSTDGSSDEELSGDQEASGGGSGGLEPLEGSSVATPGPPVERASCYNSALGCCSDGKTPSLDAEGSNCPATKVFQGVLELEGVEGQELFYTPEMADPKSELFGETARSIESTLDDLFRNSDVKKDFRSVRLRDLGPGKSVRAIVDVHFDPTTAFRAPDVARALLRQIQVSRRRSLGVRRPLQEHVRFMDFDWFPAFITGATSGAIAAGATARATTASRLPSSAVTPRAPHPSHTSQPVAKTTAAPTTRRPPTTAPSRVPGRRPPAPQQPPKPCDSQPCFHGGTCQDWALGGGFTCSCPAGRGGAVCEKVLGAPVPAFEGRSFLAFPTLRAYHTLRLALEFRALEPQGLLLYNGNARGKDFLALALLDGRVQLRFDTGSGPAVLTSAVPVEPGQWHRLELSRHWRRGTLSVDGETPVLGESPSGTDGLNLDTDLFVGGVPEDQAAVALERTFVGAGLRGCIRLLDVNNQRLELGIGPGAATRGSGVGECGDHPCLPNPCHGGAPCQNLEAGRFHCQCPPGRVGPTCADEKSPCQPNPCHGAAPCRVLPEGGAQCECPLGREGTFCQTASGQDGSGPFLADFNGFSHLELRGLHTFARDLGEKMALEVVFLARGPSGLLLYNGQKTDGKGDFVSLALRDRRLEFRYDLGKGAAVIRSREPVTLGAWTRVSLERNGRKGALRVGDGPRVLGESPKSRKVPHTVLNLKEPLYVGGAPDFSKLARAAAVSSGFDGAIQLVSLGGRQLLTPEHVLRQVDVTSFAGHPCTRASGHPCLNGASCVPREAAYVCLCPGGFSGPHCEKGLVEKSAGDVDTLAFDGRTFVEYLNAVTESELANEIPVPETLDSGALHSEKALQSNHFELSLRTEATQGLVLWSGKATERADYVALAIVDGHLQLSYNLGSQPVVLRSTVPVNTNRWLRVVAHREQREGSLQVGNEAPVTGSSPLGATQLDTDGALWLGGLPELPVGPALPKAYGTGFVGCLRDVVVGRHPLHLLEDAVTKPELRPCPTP
inactive: [1] -0.078 | crizotinib -0.01 | [2] -0.073 | [3] -0.021 | duvelisib -0.162 | gandotinib -0.012 | tozasertib 0.026 | [4] 0.24 | doramapimod 0.062 | ispinesib 0.009

BAP1 (UniProt Q92560)
Sequence of UniProt Q92560 (Q92560 whole entry, looked up): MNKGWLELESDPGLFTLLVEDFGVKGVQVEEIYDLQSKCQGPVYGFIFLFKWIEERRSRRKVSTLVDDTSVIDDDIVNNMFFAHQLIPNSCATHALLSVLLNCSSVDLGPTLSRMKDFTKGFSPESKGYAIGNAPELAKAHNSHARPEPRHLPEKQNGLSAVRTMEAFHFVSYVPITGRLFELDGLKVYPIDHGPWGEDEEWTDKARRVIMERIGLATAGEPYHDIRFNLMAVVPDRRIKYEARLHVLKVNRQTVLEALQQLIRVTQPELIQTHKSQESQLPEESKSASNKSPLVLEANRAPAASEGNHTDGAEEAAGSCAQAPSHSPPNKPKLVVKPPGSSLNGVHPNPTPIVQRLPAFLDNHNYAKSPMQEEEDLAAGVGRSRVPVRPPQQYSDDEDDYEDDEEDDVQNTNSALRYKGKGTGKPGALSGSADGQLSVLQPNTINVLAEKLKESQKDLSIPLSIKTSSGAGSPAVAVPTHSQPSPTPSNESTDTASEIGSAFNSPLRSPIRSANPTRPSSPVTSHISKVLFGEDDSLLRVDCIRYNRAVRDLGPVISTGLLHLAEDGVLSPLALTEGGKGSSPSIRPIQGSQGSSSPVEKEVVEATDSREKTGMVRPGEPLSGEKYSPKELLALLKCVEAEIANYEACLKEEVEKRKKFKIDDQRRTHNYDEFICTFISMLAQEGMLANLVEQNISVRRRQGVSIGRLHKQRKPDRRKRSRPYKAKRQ
inactive: [1] 0.07 | crizotinib -0.078 | [2] 0 | [3] 0.126 | duvelisib -0.089 | gandotinib 0.076 | tozasertib 0.079 | [4] 0.085 | doramapimod 0.112 | ispinesib -0.043

ALDH1B1 (UniProt P30837)
inactive: [1] 0.054 | crizotinib -0.067 | [2] 0.12 | [3] -0.068 | duvelisib 0.021 | gandotinib -0.025 | tozasertib -0.011 | [4] 0.008 | doramapimod -0.006 | ispinesib 0.019

ATP6V0A2 (UniProt Q9Y487)
inactive: [1] -0.002 | crizotinib -0.197 | [2] -0.048 | [3] 0.07 | duvelisib -0.062 | gandotinib -0.006 | tozasertib 0.014 | [4] 0.064 | doramapimod 0.09 | ispinesib -0.18

AKT2 (UniProt P31751)
inactive: [1] 0.035 | crizotinib -0.18 | [2] -0.211 | [3] 0.051 | duvelisib 0.039 | gandotinib -0.233 | tozasertib -0.075 | [4] 0.113 | doramapimod 0.015 | ispinesib -0.083

ADD2 (UniProt P35612)
inactive: [1] 0.021 | crizotinib -0.005 | [2] 0.022 | [3] -0.052 | duvelisib 0.017 | gandotinib -0.042 | tozasertib -0.057 | [4] -0.029 | doramapimod 0.016 | ispinesib 0.088

ATAD3B (UniProt Q5T9A4)
Sequence of UniProt Q5T9A4 (Q5T9A4 whole entry, looked up): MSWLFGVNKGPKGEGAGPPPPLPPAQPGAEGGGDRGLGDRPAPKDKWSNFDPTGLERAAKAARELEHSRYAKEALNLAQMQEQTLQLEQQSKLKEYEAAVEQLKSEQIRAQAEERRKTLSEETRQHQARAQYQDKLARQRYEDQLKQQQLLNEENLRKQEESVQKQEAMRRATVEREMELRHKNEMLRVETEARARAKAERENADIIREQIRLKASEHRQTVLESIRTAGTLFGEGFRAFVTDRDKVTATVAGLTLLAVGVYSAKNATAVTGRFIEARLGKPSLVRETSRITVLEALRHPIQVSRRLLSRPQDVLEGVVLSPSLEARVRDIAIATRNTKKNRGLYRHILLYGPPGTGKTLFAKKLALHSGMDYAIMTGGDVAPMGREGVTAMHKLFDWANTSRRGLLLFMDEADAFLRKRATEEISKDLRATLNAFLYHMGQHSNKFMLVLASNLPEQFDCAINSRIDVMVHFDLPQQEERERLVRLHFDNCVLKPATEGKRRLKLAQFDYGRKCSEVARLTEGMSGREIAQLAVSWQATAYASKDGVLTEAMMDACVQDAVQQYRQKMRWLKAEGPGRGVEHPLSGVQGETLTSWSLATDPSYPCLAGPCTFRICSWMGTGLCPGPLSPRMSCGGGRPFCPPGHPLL
active: ispinesib -0.544
inactive: [1] 0.009 | crizotinib -0.171 | [2] -0.112 | [3] 0.191 | duvelisib -0.05 | gandotinib 0.033 | tozasertib 0.034 | [4] 0.105 | doramapimod 0.137

AP2S1 (UniProt P53680)
inactive: [1] -0.022 | crizotinib -0.106 | [2] 0.453 | [3] -0.151 | duvelisib 0.04 | gandotinib -0.046 | tozasertib -0.054 | [4] 0.046 | doramapimod 0.031 | ispinesib 0.077

BRD8 isoform 2 (UniProt Q9H0E9)
inactive: [1] -0.134 | crizotinib 0.044 | [2] -0.11 | [3] 0.042 | duvelisib 0.037 | gandotinib 0.113 | tozasertib 0.004 | [4] -0.012 | doramapimod 0.04 | ispinesib 0.061

ARMC10 (UniProt Q8N2F6)
inactive: [1] 0.002 | crizotinib -0.04 | [2] 0.016 | [3] 0.006 | duvelisib 0.033 | gandotinib -0.09 | tozasertib 0.065 | [4] 0.108 | doramapimod 0.018 | ispinesib 0.027

BYSL (UniProt Q13895)
Sequence of UniProt Q13895 (Q13895 whole entry, looked up): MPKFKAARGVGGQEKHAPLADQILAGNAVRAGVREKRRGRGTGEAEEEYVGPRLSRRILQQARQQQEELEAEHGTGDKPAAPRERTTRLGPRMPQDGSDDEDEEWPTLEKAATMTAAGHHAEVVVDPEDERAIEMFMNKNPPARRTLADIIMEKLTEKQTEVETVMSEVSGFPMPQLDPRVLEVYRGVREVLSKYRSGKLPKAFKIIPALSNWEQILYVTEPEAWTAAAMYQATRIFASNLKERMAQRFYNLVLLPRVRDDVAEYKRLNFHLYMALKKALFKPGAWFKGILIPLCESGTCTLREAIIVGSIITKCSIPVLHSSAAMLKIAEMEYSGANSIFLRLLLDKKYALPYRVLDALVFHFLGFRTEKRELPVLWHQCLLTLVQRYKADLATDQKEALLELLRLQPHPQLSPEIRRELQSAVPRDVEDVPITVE
inactive: [1] -0.003 | crizotinib -0.049 | [2] 0 | [3] 0.05 | duvelisib -0.041 | gandotinib -0.012 | tozasertib 0.1 | [4] 0.135 | doramapimod 0.037 | ispinesib -0.094

ABCA3 (UniProt Q99758)
inactive: [1] 0.111 | [2] 0.174 | [3] 0.073 | duvelisib 0.035 | gandotinib 0.036 | tozasertib 0.005 | [4] 0.014 | doramapimod 0.031
active: crizotinib -0.361 | ispinesib -0.502

ACO2 (UniProt Q99798)
Sequence of UniProt Q99798 (Q99798 whole entry, looked up): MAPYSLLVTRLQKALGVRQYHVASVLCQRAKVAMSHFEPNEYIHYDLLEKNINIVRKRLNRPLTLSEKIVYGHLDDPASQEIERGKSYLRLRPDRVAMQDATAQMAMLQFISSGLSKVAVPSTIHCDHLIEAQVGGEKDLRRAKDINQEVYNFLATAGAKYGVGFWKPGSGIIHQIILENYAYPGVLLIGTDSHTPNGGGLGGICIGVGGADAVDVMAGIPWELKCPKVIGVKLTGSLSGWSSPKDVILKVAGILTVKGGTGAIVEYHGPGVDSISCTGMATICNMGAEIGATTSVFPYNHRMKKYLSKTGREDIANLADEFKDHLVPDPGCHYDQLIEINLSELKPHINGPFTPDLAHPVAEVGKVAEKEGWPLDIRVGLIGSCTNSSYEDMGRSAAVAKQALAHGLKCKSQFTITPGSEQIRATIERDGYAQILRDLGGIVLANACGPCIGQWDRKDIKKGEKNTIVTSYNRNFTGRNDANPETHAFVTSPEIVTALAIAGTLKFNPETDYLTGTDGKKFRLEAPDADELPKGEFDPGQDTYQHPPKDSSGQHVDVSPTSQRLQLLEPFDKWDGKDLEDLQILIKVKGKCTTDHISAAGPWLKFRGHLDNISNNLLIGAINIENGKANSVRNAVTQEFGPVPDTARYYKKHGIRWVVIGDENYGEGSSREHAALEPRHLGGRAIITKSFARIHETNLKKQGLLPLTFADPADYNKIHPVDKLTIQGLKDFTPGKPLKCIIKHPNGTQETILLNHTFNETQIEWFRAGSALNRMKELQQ
inactive: [1] 0 | crizotinib -0.022 | [2] 0.102 | [3] -0.085 | duvelisib 0.03 | gandotinib -0.088 | tozasertib -0.024 | [4] 0.078 | doramapimod -0.026 | ispinesib 0.041

ACAP2 (UniProt Q15057)
inactive: [1] 0.032 | crizotinib 0.033 | [2] 0.069 | [3] 0.023 | duvelisib 0.023 | gandotinib -0.07 | tozasertib 0.026 | [4] 0.047 | doramapimod -0.059 | ispinesib 0.002

AARS2 (UniProt Q5JTZ9)
inactive: [1] 0.017 | crizotinib -0.04 | [2] 0.138 | [3] -0.03 | duvelisib 0.053 | gandotinib -0.058 | tozasertib -0.039 | [4] 0.036 | doramapimod 0.026
active: ispinesib -0.223

ALDH2 (UniProt P05091)
inactive: [1] -0.047 | crizotinib -0.044 | [2] 0.051 | [3] -0.038 | duvelisib 0.056 | gandotinib -0.088 | tozasertib -0.039 | [4] 0.022 | doramapimod 0.033 | ispinesib -0.023

ADH5 (UniProt P11766)
inactive: [1] -0.021 | crizotinib 0.033 | [2] 0.032 | [3] -0.033 | duvelisib -0.002 | gandotinib -0.014 | tozasertib -0.003 | [4] -0.031 | doramapimod -0.033 | ispinesib -0.003

AGPAT3 isoform 3 (UniProt Q9NRZ7)
inactive: [1] -0.051 | crizotinib -0.04 | [2] 0.125 | [3] -0.074 | duvelisib 0.005 | gandotinib -0.004 | tozasertib -0.002 | [4] 0.023 | doramapimod 0.004 | ispinesib -0.074

AKAP8 (UniProt O43823)
inactive: [1] 0.047 | crizotinib -0.104 | [2] 0.077 | [3] 0.062 | duvelisib 0.032 | gandotinib -0.036 | tozasertib 0.005 | [4] 0.061 | doramapimod 0.033 | ispinesib -0.103

ALKBH5 (UniProt Q6P6C2)
inactive: [1] 0.048 | crizotinib 0.032 | [2] -0.11 | [3] 0.013 | duvelisib 0.012 | gandotinib 0.267 | tozasertib -0.167 | [4] -0.055 | doramapimod -0.01 | ispinesib 0.007

ABITRAM (UniProt Q9NX38)
inactive: [1] 0.055 | crizotinib 0.012 | [2] 0.1 | [3] -0.011 | duvelisib 0.029 | gandotinib 0.169 | tozasertib -0.012 | [4] 0.079 | doramapimod 0.006 | ispinesib 0.108

ABHD17A isoform 2 (UniProt Q96GS6)
inactive: [1] -0.027 | crizotinib -0.135 | [2] -0.03 | [3] -0.015 | duvelisib -0.008 | gandotinib -0.283 | tozasertib -0.024 | [4] 0.016 | doramapimod 0.004 | ispinesib -0.129

ATP13A2 (UniProt Q9NQ11)
active: ispinesib -0.363
inactive: [1] -0.012 | crizotinib -0.214 | [2] 0.031 | [3] 0.008 | duvelisib 0.105 | gandotinib 0.01 | tozasertib -0.006 | [4] 0.018 | doramapimod 0.025

AGPAT1 (UniProt Q99943)
inactive: [1] 0.017 | crizotinib 0.187 | [2] 0.043 | [3] -0.018 | duvelisib 0.041 | gandotinib -0.106 | tozasertib 0.012 | [4] 0.014 | doramapimod 0.019 | ispinesib 0.096

ATP5ME (UniProt P56385)
Sequence of UniProt P56385 (P56385 whole entry, looked up): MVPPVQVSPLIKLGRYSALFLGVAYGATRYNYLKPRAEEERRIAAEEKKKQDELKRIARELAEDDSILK
inactive: [1] -0.016 | crizotinib 0.101 | [2] 0.102 | [3] -0.046 | duvelisib 0 | gandotinib 0.001 | tozasertib 0.008 | [4] -0.016 | doramapimod 0.033 | ispinesib 0.078
